# MEKK3 PB1 HTS: modulators (inhibitors or enhancers) of MEK5 binding to human MEKK3 PB1 domain | bead-based flow cytometry, Alexa488-MEK5 binding to MEKK3; actives lie on both sides; 0 = blocked by unlabeled MEK5, 100 = vehicle | Q99759 | binding response (% of control), % at 10 µM | 290,000 tested, 1.4% active | AID 1529;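 active means binding response more than 3 SD above or below the average of its plate-row segment, actives on both sides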;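 further: Alexa488 bead fluorescence after subtracting the streptavidin-only scavenger bead signal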
# MEKK2mut PB1 HTS: signal of MEK5 binding to mutant human MEKK2 PB1 domain | bead flow cytometry, Alexa488-MEK5 binding to MEKK2 mutant | AID 1530 | percent response, % at 10 µM | 290,000 tested, 0.35% active; in the data active means percent response above about 24%, passing the limit was not always enough
# UBC13 inh: inhibitors of human UBC13 polyubiquitin chain formation. P61088. TR-FRET. inhibition, % at 20 µM. 330,000 tested, 0.47% active. AID 485273; in the data active means inhibition above about 45%, passing the limit was not always enough
# Target sequence (P61088 whole entry, looked up): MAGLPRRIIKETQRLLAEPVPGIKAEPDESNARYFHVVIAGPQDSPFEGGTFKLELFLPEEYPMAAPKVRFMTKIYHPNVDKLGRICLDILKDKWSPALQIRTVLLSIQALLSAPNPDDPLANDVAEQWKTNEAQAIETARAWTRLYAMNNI
# MEKK2wt PB1 HTS: raises or lowers MEK5 binding to wildtype human MEKK2 PB1 domain. AID 1531. binding response (% of control), % at 10 µM. bead flow cytometry, Alexa488-MEK5 binding to MEKK2 WT; actives lie on both sides. Q9Y2U5. 290,000 tested, 1.1% active; in the data active means binding response below about 67% or above about 130%
# Rce1 inhib: yeast Ras-converting enzyme inhibition | Q03530 | yeast membranes, quenched prenylated peptide cleavage fluorescence | calls only | 290,000 tested, 0.27% active | AID 2563;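 active means fall in fluorescence gain of 50% or more versus controls, with final raw signal at or below 3038400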;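 further: plate controls were neutral control wells for no effect and wells lacking membranes for full effect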
# Target sequence (Q03530 whole entry, looked up): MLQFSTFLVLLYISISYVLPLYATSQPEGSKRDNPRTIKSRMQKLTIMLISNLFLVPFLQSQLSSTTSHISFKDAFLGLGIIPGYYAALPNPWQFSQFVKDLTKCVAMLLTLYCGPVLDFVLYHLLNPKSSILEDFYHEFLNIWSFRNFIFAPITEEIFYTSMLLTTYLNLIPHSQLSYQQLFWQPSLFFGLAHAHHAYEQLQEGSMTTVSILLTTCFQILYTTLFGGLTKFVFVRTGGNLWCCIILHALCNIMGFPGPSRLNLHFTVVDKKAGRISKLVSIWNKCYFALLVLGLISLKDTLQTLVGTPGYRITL
# MEKK2wt confirm: raises or lowers MEK5 binding to wildtype human MEKK2, retest; shares compounds with MEKK3 PB1 HTS; bead flow cytometry, Alexa488-MEK5 binding to MEKK2 WT; actives lie on both sides; binding response (% of control), % at 10 µM; 5,900 tested, 2.4% active; AID 1892; in the data active means binding response below about 16% or above about 210%; inactive means in between
# MEKK2mut-MEK5: signal of MEK5 binding to mutant human MEKK2, retest; shares compounds with MEKK3 PB1 HTS; percent response, % at 10 µM; AID 1893; 5,900 tested, 2% active; bead flow cytometry, Alexa488-MEK5 binding to MEKK2 mutant; in the data active means percent response mostly above about 71%, no sharp cut-off; inactive means mostly below about 38%;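 further: higher means compound restores mutant binding toward wildtype level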
# MEKK3 confirm: confirmation of inhibitors of MEK5 binding to human MEKK3 | shares compounds with MEKK3 PB1 HTS | bead flow cytometry, Alexa488-MEK5 binding to MEKK3; hits give low values | binding response (% of control), % at 10 µM | 5,900 tested, 1.8% active;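 active means binding response below 72% of control, or above a set upper limit, though filed actives all read lower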;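 further: 100% = DMSO only wells and 0% = binding blocked by excess unlabeled MEK5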
# The depositor's hits bear a star; i = inactive; . = not tested or not shown; [ ] = dose if it differs, or a comment. This is a sample that favours compounds with a hit; in the whole collection about 2.5% have one here.
SMILES,MEKK3 PB1 HTS,MEKK2mut PB1 HTS,UBC13 inh,MEKK2wt PB1 HTS,Rce1 inhib,MEKK2wt confirm,MEKK2mut-MEK5,MEKK3 confirm
CC1(C)C(=O)OC(c2cccn2-c2ccc([N+](=O)[O-])cc2)C(C)(C)C1=O (stereo unspecified),136*,0,-9,104,i,103,2,104
Oc1ccccc1CN1CCN(C(O)(c2ccccc2)c2ccccc2)CC1,104,7,10,111,i,.,.,.
CC(=O)Nc1cccc(-n2nnc(SCC(=O)c3ccccc3)n2)c1,129*,27,2,131,i,107,-2,105
COc1cc(NC(=O)C2CCCN(c3ncccn3)C2)cc(OC)c1 (stereo unspecified),63*[inhibitor],-1,12,86,i,85,-10,87
COC(=O)CC1Oc2ccc(C)cc2NC1=O (stereo unspecified),16*[inhibitor],-17,4,19*[inhibitor],i,105,0,100
COC(=O)CCC(=O)OC1(C)C(=O)C2=CN(Cc3ccc4c(c3)OCO4)C(c3ccc(OC)cc3)=CC2=C(Br)C1=O (stereo unspecified),83,53*,-44,.,i,102,0,104
CN(C)C(=O)c1cc(C(=O)Cc2ccccc2)c[nH]1,105,11,0,105,i,.,.,.
CCOC(=O)C(=Cc1ccc(F)cc1)C(=O)OCC,114,33*,6,121,i,101,0,105
NNc1nc2c(F)cccc2s1,140*,0,-2,105,i,106,0,104
CS(=O)(=O)c1ccc(-c2sc3ccccc3c2C#CCCO)cc1,.,.,45,.,.,.,.,.
CC1CCN(CCNC(=O)C2CCCN(c3ncnc4c3nc3n4CCCCC3)C2)CC1 (stereo unspecified),103,2,14,103,i,.,.,.
C#CCOCCOCCOCCNc1nc(N2CCN(C(=O)[C@H](CCC(=O)O)n3cc(C(N)CC(C)C)nn3)CC2)nc(N2CCN(C(=O)[C@H](Cc3cc4ccccc4[nH]3)n3cc(C(N)[C@H](C)CC)nn3)CC2)n1 (stereo partly specified),100,3,5,109,i,.,.,.
COc1ccc(OC)c(/C=C/C(=O)OCC(=O)Nc2nnc(-c3ccccc3)o2)c1,.,.,-16,.,.,.,.,.
CCn1c(SCC(=O)OC)nnc1-c1c[nH]c2ccccc12,129*,22,24,116,.,100,3,100
COc1ccc(Br)c(C(=O)OCC(=O)N2CCC(Cc3ccccc3)CC2)c1,.,.,5,.,.,.,.,.
CCOc1cccc2c1OC(c1cc(OC)c(OC)c(OC)c1)N1N=C(c3ccc(C)o3)CC21 (stereo unspecified),15*[inhibitor],8,4,6.0*,.,93,-9,100
CN(C)CCCN(C(=O)C1COc2ccccc2O1)c1nc2ccc(F)cc2s1 (stereo unspecified),97,0,12,129,i,.,.,.
Cc1ccc(NC(=O)CCN2C(=O)C3CCCCC3C2=O)cc1[N+](=O)[O-] (stereo unspecified),.,.,-2,.,i,.,.,.
C=C(C)C(=O)Nc1nnc(-c2ccccc2C)s1,74*[inhibitor],-9,.,66,.,103,4,102
OCCCCNCc1ccc(OCc2ccc(Cl)cc2)cc1,108,37*,8,181*,i,107,3,101
Cc1c(NS(=O)(=O)c2ccc(NC(=O)CCC(=O)O)cc2)c(=O)n(-c2ccccc2)n1C,104,11,1,103,i,.,.,.
CCC1(C)Cc2c(sc(NC(=S)NC(=O)c3ccccc3)c2C#N)CO1 (stereo unspecified),87,-1,-4,98,.,.,.,.
COc1ccccc1CCNC(=O)CSc1nnc2ccc(-c3ccncc3)nn12,133*,11,4,118,i,97,5,102
COc1ccc(CCNC(=O)CSc2nc(O)cc(=O)[nH]2)cc1OC,134*,29,10,114,i,106,10,110
O=C(O)CCCC(=O)Nc1ccc(Oc2ncnc3cc(Cl)ccc23)nc1,128*,26,6,128,i,98,-1,99
SMILES,MEKK3 PB1 HTS,MEKK2mut PB1 HTS,UBC13 inh,MEKK2wt PB1 HTS,Rce1 inhib,MEKK2wt confirm,MEKK2mut-MEK5,MEKK3 confirm
C/C(=N\NC(=O)c1ccc(Cl)c(S(=O)(=O)Nc2ccccc2Cl)c1)c1ccncc1,145*,2,-2,106,i,99,3,100
CCN(Cc1ccccc1)S(=O)(=O)c1ccc(C(=O)N(CCCN(C)C)c2nc3c(F)cccc3s2)cc1,110,43*,24,190*,i,203,39,106
COCCOC(=O)c1c(C)oc2ccc(NS(=O)(=O)c3ccc(C)cc3)cc12,135*,29,-4,119,i,102,4,105
C#CCOCCOCCOCCNc1nc(N2CCN(C(=O)C(Cc3ccc(O)cc3)n3cc(C(N)CC(C)C)nn3)CC2)nc(N2CCN(C(=O)C(Cc3cc4ccccc4[nH]3)n3cc(C(N)C(C)CC)nn3)CC2)n1 (stereo unspecified),111,118*,77*,239*,i,237*,89*,106
CCC(C)[C@H](NC(=O)c1cc2cc(Cl)ccc2n1C)C(=O)N1CCC[C@H]1C(=O)O (stereo partly specified),99,0,-3,101,i,.,.,.
CCCCNS(=O)(=O)c1ccc2nc(SCC(=O)c3ccccc3OC)[nH]c2c1,75*[inhibitor],-39,6,66,i,105,4,109
O=C(/C=C/c1ccco1)NC(=S)Nc1ccc(N2CCCC2)cc1,142*,0,-37,103,i,92,-9,96
CCC(Oc1ccccc1OC)C(=O)N1CC(=O)Nc2ccccc21 (stereo unspecified),98,-4,0,96,i,.,.,.
O=C(NS(=O)(=O)c1ccc(Cl)s1)c1ccccc1,112,23,0,193*,i,115,9,103
C=CCn1c(SCC#N)nnc1-c1ccc2ncccc2c1,91,-23,-2,101,i,.,.,.
COC(=O)CCCNC(=O)c1ccccn1,101,-1,-8,99,i,.,.,.
